An excerpt weighted towards active compounds, which were near 19% of everything screened.
TDP1 cell noCPT = qHTS for Inhibitors of human tyrosyl-DNA phosphodiesterase 1 (TDP1): qHTS in cells in absence of CPT. DT40 Tdp1-/- hTDP1 cells, no CPT, ATP luminescence, 48 h. Potency, µM (top dose mostly 46.2 µM), for the others: at the highest dose activity change, negative = growth inhibition, actives largely listed as inhibitors. actives 15% (n = 420,000). AID 686978, 2013; also: potency is read from the fitted curve at half-maximal effect; nearly all actives have a fitted effect of over 55% in size
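Growth kinetics read by CellTiter-Glo luminescence after ≥48 hr at 37 °C. Cells: DT40 Tdp1-/- stably carrying human TDP1, 400 per well, compound exposure in the absence of CPT (DMSO vehicle).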
ELG1 DNA repair = blocks ELG1-dependent DNA repair in HEK293T cells; HEK293T ELG1-luciferase reporter, luminescence, 16 h; DNA damage induced by 5-fluorouridine; AID 504467; actives 2.3% (n = 330,000); Potency, µM (highest dose often 46.1 µM), for inactives: top-dose activity change, negative = inhibition, hits mostly inhibitors; also: potency is read from the fitted curve at half-maximal effect; nearly all actives have a fitted effect of over 55% in size
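HEK293T cells expressing luciferase-tagged ELG1 (2,000/well) received 5-Fluorouridine plus compound or DMSO for 16 hr at 37 °C. Luciferase was read by ONE-Glo luminescence after 30 min at room temperature.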
Giardia kill = kills Giardia lamblia; Giardia lamblia trophozoite viability; activity change, % at 7.66 µM, hits read low; actives 0.15% (n = 340,000); in the data active = activity change below about -80%; inconclusive = between about -30% and that limit;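 also: parasites exposed to compound for two days anaerobically before the ATP read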
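Media and compound were dispensed first, then trophozoites at 100 cells/well; plates sat 48 hrs at 37 deg C without oxygen before ATP luminescence reagent was added and read after 15-30 min at room temperature.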
DT40 TDP1 CPT = growth inhibition of DT40 Tdp1-/-;hTDP1 cells with camptothecin (screen for TDP1 inhibitors); chicken DT40 Tdp1-/-;hTDP1 cells + 20 nM CPT, ATP luminescence, 48 h; AID 686979; Potency, µM (doses to about 46.2 µM), for inactives: at the highest dose activity change, negative = growth inhibition, actives largely listed as inhibitors; actives 12% (n = 420,000); also: potency is read from the fitted curve at half-maximal effect; nearly all actives have a fitted effect of over 55% in size
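Chicken DT40 Tdp1-/- cells complemented with human TDP1, 400 cells/well, exposed to compounds plus 20 nM camptothecin for at least 48 h at 37 C; viability read as ATP content by CellTiter-Glo luminescence.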
IL1B secr inh = inhibitors of inflammasome signaling (IL-1 beta secretion) | THP-1 LPS/ATP IL-1B secretion, AlphaLISA, 16 h; stronger effect = lower value | activity change, % at 57.5 µM | actives 4.7% (n = 360,000) | AID 743279; in the data active = activity change below about -50%; inconclusive = mostly about -30% to -49%
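THP-1 cells pretreated 1 hr with compounds (up to 57.5 uM final), then stimulated with LPS (250 ng/mL final) plus ATP (1.25 mM final); secreted IL-1B measured by AlphaLISA after 16 hr, decreased signal indicating inhibition.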
TDP1 inh = blocks human tyrosyl-DNA phosphodiesterase 1 | Q9NUW8 | recombinant TDP1, AlphaScreen DNA substrate cleavage | Potency, µM (highest dose often 130 µM), for inactives: top-dose activity change, negative = inhibition, hits mostly inhibitors | actives 0.28% (n = 350,000) | AID 485290; also: potency is read from the fitted curve at half-maximal effect; nearly all actives have a fitted effect of over 40% in size
Target sequence (Q9NUW8 whole entry, looked up): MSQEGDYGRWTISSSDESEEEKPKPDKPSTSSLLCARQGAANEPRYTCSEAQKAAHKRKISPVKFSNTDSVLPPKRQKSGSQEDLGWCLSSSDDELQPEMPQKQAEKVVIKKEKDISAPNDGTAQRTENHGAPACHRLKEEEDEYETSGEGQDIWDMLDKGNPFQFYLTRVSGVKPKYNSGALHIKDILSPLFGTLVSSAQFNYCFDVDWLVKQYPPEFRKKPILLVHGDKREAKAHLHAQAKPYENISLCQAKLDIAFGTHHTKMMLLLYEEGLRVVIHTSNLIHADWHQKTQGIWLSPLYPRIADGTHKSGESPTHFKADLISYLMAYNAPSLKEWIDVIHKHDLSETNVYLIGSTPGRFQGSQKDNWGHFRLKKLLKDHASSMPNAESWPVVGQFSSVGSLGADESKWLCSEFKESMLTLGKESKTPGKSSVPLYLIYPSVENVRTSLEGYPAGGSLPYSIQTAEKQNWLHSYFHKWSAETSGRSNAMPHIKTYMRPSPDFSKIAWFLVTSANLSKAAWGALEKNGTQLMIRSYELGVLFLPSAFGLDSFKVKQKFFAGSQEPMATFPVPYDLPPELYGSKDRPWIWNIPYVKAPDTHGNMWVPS
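E. coli-derived human Tdp1, 1 nM final. Cpd preinc 15 min RT; substrate 15 nM final, 5 min RT; AS bead mix 10 ug/ml final, 10 min RT. Signal loss = tyrosine-FITC cleavage. No-enzyme wells = max signal.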
* = called active by the depositor; i = inactive; u = inconclusive; x = not tested or not shown; [ ] = remark or other dose. Unless noted, calls follow the shape of the dose curve; as a rule, active = well fitted curve in the direction sought with a large enough effect; inconclusive = small, poorly fitted or top-dose-only effect, or another doubt; inactive = no such curve, though single readings can be large; an effect the other way counts as inactive or inconclusive. % is scaled to controls: 0 for no effect and ±100 for the full control effect.

SMILES	TDP1 cell noCPT	ELG1 DNA repair	Giardia kill	DT40 TDP1 CPT	IL1B secr inh	TDP1 inh
CSCCNC(=O)C1(C)CCN1C(=O)C/C=C/c1ccccc1 (stereo not given)	-12%	x	x	-3%	-7	x
CC(C)(C)NC(=O)C(c1ccc(-c2ccccc2)cc1)N(C[C@H]1CC[C@@H]([C@@H]2CC[C@H](CO)O2)O1)C(=O)c1ccccc1F (stereo not given in full)	16µM*	u	8	29µM*	-63*	-1%[56.1 µM]
Cc1oc(-c2cccc3ccccc23)nc1CN1CCC[C@H]1CO	-25%	10%	0	-24%	54	5%
NC(=O)c1ccsc1NC(=O)COC(=O)/C=C/c1ccccc1[N+](=O)[O-]	16µM*	u	27	u	19	-7%
O=C(NCCc1nnc2n1CCN(Cc1c(F)cccc1F)CC2)c1ccc(F)cc1	-10%	x	x	10%	x	x
O=C(COC(=O)c1ccccc1Cc1ccccc1)Nc1ccc(SC(F)F)cc1	u	u	-24	u	-93*	-2%
O=C(NNC(=S)Nc1ccccc1)c1ccccc1[N+](=O)[O-]	-27%	-14%	-4	8%	-73*	6%
CCCn1c(=O)sc2cc(NC(=O)c3ccccc3Cl)ccc21	u	x	x	21µM*	x	2%
CN(C)S(=O)(=O)c1cccc(NC(=O)c2ccccc2SCC(=O)N2CCCC2)c1	u	x	x	-21%	34	x
Cc1ccnc(Nc2nc3ccccc3o2)n1	21µM*	u	u	u	2	5%
COCc1c(C(C)C)nc(C(C)C)c(/C=C/[C@@H](O)C[C@@H](O)CC(=O)O)c1-c1ccc(F)cc1	0.6µM*	x	x	1.2µM*	x	x
COc1cc(C2NC(=S)NC3=C2CCc2ccccc23)cc(OC)c1OC (stereo not given)	u	2%	4	-12%	45	8%
CCCCN(CCCC)CCCNC(=O)c1cc(-c2ccc(Cl)s2)nc2ccccc12	15µM*	x	x	13µM*	x	-2%
CCCCn1c2ccc(F)cc2c2nnc(SCCN3CCOCC3)nc21	29µM*	-25%	2	u	-22	x
CC(=O)c1ccc(N2CCN(C(=O)C(=O)c3cn(CC(=O)N4CCCCCC4)c4ccccc34)CC2)cc1	13µM*	-10%	-23	23µM*	i	2%
Cc1ccc(C2C3=C(CC(C)(C)CC3=O)N=C3c4ccccc4C(=O)C32)cc1 (stereo not given)	18µM*	u	0	u	-53*	8%
OCCCNCc1cc2cc3c(cc2nc1N1CCN(c2cccc(Cl)c2)CC1)OCO3	-12%	x	x	7%[9.04 µM]	x	x
CC1=C(C(=O)Nc2cc(C)cc(C)c2)C2(CCCCC2)OC1=O	-24%	x	x	u	x	2%
O=C1C=C(Nc2ccccc2C(=O)O)c2ccccc2C1=O	u	26µM*	29	u	47	2%
CCN(CC(=O)Nc1c(F)cccc1F)C(=O)c1cccc(S(=O)(=O)N(C)c2ccccc2)c1	15µM*	-3%	7	13µM*	-5	x
CCn1c(SCC(=O)Nc2oc(-c3ccccc3)c(-c3ccccc3)c2C#N)nnc1-c1ccco1	-29%	-1%	-2	u	-14	11%
C=CCN1CCc2cc(O)c(O)cc2[C@H](c2ccccc2)C1	27µM*	x	x	u	x	u
COCC(=O)N1CCCC(C(=O)c2ccc(-c3ccccc3)cc2)C1 (stereo not given)	u	28%	7	u	-10	x
CCCn1c2ccccc2c2cnn(CC(=O)NCCN(C)C)c(=O)c21	0%	-4%	9	-25%	-6	x
COc1cccc(N2CCN(S(=O)(=O)c3ccc4[nH]c5c(c4c3)CCCC5)CC2)c1	u	x	x	u	x	9%
SMILES	TDP1 cell noCPT	ELG1 DNA repair	Giardia kill	DT40 TDP1 CPT	IL1B secr inh	TDP1 inh
CCOC(=O)c1ccc(NC(=O)CSc2nncn2-c2cccnc2)cc1	-21%	u	23	14%	37	0%
COc1ccccc1NC(=S)N1CCN(Cc2ccccc2)CC1	u	9%	-14	u	-15	8%
Cc1cc(-n2c(C)cc(C(=O)COc3cccnc3[N+](=O)[O-])c2C)no1	15µM*	-2%	u	12µM*	12	-2%
Cc1ccc(Cl)cc1N1CCN(CCCNC(=O)Cn2ncc3c([nH]c4ccccc43)c2=O)CC1	8.2µM*	x	x	15µM*	x	0%
C=CCNC(=S)NNC(=O)Cn1c(-c2ccccc2)cc(=O)n2ncnc12	-1%	4%	-2	-7%	6	x
Cc1ccc(S(=O)(=O)N2C[C@H]3N(C(=O)OC(C)C)N(C(=O)OC(C)C)C[C@H](OC(=O)NC4CC4)[C@@]3(O)C2)cc1	u	x	x	-25%	22	x
Cn1c(NCc2cccc(Cl)c2)nc2ccccc21	u	x	x	u	x	5%
CCN(CC)C(=O)CC(c1ccc2c(c1)OCO2)c1c(O)cc(OC)cc1OC (stereo not given)	-29%	10%	11	u	3	7%
Cc1cc2oc(C(=O)N(Cc3ccccc3)C3CCS(=O)(=O)C3)c(C)c2cc1C (stereo not given)	16µM*	-10%	8	26µM*	-5	7%[56.1 µM]
O=C(NC(=S)N(CCCCO)C1CCCCC1)c1sc2ccccc2c1Cl	16µM*	-2%	-5	16µM*	46	6%
C=CCNC(=S)N1CCN(c2ccccc2Cl)CC1	u	-11%	-5	u	-23	x
O=c1c2ccccc2nc2c3ccccc3c(NCCO)nn12	u	-5%	-9	13µM*	0	4%
CCOc1ccc(C(C)=O)cc1CN1C(=O)NC(C)(C2CC2)C1=O (stereo not given)	-21%	-2%	42	3%	23	-3%
Cc1sc(NC(=O)c2ccccc2F)c(CN2CCCCC2C)c1C (stereo not given)	12µM*	u	-13	18µM*	1	-11%
CC(C)/C=N/NC(=O)c1ccc(Cl)cc1	u	5%	-5	u	-5	-5%
